Results from the supplement of paper PMC10849652.
About 7,900 targets were measured; listed, in parts, are those with a hit and a random draw of the rest. About 0.6% of all pairs of compound and target were hits. A number with no mark means an inactive call.

Experiments:
Experiment in all cases: log2 fold change, soluble protein after heating vs DMSO (PISA); higher = thermal stabilisation; K562 cells, 10 uM, 30 min; active = over 0.2 and 3.5 SD of the protein, either way, in both replicates (recomputed)
[1] = compound: CC1=C(C=C(C=C1)NC(=O)C2=CC(=CC=C2)C(C)(C)C#N)NC3=CC4=C(C=C3)N=CN(C4=O)C
Summary of the method: (§1)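 K562 cells at 2×10^6 cells/mL were treated for 30 min with 10 μM compound, and aliquots were heated for 3 min over 48°C-58°C before pooling. Extraction used PBS with 0.5% NP-40 at 4°C, and soluble protein was the supernatant after 21,000xg for 90 min, measured by TMTpro 16plex LC-MS/MS with channel sums equalised. Thermal stability values, relative to control samples and from duplicates, are log2 fold changes.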

[2] = compound: CC1=C(C=C(C=C1)NC(=O)C2=CC(=CC=C2)N(C)C)NC(=O)C3=CC=C(C=C3)O
Summary of the method: as §1

[3] = compound: CC1=CC=C(C=C1)SC2=C3C=C(SC3=CN=C2)C(=O)N
Summary of the method: as §1

[4] = compound: CC1=NC(=CC=C1)C2=C(N=C(N2)C(C)(C)C)C3=CC4=NC=CN=C4C=C3
Summary of the method: as §1

Nexturastat A = compound: CCCCN(Cc1ccc(C(=O)NO)cc1)C(=O)Nc1ccccc1 [Nexturastat A]
Summary of the method: as §1

vemurafenib = compound: CCCS(=O)(=O)Nc1ccc(F)c(C(=O)c2c[nH]c3ncc(-c4ccc(Cl)cc4)cc23)c1F [vemurafenib]
Summary of the method: as §1

[5] = compound: CCCS(=O)(=O)Nc1ccc(F)c(C(=O)c2c[nH]c3ncc(Cl)cc23)c1F
Summary of the method: as §1

[6] = compound: CCCc1cc(C)[nH]c(=O)c1CNC(=O)c1cc(-c2ccnc(N3CCN(C)CC3)c2)cc2c1cnn2C(C)C
Summary of the method: as §1

givinostat = compound: CCN(CC)Cc1ccc2cc(COC(=O)Nc3ccc(C(=O)NO)cc3)ccc2c1 [givinostat]
Summary of the method: as §1

barasertib = compound: CCN(CCCOc1ccc2c(Nc3cc(CC(=O)Nc4cccc(F)c4)[nH]n3)ncnc2c1)CCOP(=O)(O)O [barasertib]
Summary of the method: as §1

Sequence of UniProt P35610 (P35610 whole entry, looked up): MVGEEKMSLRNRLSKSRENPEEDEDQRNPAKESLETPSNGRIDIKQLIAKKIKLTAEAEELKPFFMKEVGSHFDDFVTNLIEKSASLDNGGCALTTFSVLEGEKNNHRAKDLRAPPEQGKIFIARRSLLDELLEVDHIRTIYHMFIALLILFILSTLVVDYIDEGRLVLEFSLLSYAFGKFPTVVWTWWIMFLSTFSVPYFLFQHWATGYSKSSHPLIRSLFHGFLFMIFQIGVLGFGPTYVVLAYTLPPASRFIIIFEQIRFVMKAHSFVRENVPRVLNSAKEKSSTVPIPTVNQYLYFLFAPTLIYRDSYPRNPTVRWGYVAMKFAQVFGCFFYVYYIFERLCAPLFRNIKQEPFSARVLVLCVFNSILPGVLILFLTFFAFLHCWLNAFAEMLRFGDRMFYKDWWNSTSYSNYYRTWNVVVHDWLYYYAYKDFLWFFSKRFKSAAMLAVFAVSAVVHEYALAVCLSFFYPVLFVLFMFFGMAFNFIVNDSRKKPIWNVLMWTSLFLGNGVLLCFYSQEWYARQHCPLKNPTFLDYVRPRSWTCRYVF
Sequence of UniProt Q96CW6 (Q96CW6 whole entry, looked up): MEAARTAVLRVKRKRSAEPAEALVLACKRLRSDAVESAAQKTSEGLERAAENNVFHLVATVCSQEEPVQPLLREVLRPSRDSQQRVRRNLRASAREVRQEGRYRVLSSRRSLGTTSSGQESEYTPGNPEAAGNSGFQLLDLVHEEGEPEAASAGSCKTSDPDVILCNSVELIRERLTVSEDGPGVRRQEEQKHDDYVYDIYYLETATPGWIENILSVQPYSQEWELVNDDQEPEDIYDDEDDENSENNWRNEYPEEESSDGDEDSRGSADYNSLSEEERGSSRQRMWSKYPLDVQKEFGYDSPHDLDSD
Sequence of UniProt Q01085 (Q01085 whole entry, looked up): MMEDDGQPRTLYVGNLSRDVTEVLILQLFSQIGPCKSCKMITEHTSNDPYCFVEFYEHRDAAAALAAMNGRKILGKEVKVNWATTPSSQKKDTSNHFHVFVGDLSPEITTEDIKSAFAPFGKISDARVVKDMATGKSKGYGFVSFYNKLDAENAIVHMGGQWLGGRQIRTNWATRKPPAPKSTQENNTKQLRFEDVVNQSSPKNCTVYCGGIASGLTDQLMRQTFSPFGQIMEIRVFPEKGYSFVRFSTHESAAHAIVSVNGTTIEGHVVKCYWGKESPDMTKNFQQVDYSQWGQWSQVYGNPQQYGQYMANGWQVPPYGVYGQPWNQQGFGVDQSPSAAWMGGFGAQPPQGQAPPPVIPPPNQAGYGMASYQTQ
Sequence of UniProt Q08945 (Q08945 whole entry, looked up): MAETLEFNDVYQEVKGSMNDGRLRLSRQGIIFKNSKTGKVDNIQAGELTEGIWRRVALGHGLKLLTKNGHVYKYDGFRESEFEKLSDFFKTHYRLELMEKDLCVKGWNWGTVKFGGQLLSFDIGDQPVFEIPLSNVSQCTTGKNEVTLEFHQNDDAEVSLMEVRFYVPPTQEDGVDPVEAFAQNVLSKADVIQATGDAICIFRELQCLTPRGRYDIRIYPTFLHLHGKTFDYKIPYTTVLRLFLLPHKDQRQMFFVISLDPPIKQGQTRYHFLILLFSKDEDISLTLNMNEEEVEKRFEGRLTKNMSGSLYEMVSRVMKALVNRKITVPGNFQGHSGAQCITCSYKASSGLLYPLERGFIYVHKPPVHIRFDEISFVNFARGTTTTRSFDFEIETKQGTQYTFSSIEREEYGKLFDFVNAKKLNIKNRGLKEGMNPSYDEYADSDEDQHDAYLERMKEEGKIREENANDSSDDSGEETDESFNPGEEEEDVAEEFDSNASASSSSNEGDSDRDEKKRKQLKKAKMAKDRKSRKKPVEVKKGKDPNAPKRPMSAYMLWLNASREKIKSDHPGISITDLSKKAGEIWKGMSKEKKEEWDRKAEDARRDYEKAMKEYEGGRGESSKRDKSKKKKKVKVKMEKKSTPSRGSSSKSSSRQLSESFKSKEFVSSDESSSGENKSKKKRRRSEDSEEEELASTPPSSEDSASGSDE
Sequence of UniProt Q8N1S5 (Q8N1S5 whole entry, looked up): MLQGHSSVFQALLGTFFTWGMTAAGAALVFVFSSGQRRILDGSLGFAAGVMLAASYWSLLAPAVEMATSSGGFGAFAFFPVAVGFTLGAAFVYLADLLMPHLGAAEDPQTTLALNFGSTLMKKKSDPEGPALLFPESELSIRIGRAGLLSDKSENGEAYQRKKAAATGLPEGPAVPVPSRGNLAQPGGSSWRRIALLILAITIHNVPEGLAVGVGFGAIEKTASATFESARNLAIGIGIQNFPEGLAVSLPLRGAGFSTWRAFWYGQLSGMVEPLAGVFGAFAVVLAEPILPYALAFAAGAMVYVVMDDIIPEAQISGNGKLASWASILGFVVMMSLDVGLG
Sequence of UniProt Q92544 (Q92544 whole entry, looked up): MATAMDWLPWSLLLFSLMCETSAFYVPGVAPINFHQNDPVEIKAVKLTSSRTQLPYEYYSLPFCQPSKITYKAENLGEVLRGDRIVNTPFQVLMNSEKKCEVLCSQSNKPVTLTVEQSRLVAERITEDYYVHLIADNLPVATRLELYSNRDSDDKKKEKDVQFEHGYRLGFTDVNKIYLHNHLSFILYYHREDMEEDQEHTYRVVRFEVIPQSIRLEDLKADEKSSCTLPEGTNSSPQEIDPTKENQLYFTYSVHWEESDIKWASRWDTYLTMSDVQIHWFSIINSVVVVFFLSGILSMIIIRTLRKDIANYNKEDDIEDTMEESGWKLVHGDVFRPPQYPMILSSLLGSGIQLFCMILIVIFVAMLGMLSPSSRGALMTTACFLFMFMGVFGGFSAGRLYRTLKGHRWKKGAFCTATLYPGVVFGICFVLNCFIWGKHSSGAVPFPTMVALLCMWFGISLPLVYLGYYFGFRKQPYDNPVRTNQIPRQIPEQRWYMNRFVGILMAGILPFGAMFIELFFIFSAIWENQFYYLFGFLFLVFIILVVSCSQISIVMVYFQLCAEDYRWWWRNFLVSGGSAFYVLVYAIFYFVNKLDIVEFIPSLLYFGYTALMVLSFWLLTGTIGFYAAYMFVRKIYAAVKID
Sequence of UniProt Q969X1 (Q969X1 whole entry, looked up): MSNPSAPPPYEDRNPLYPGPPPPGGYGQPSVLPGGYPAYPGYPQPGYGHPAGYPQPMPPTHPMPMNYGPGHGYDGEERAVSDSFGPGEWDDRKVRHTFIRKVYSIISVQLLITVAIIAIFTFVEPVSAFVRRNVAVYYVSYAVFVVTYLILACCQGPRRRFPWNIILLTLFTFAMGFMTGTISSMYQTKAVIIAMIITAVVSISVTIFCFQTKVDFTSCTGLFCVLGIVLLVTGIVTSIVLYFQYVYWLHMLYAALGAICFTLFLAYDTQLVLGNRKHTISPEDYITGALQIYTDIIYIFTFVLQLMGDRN
Sequence of UniProt Q9BTW9 (Q9BTW9 whole entry, looked up): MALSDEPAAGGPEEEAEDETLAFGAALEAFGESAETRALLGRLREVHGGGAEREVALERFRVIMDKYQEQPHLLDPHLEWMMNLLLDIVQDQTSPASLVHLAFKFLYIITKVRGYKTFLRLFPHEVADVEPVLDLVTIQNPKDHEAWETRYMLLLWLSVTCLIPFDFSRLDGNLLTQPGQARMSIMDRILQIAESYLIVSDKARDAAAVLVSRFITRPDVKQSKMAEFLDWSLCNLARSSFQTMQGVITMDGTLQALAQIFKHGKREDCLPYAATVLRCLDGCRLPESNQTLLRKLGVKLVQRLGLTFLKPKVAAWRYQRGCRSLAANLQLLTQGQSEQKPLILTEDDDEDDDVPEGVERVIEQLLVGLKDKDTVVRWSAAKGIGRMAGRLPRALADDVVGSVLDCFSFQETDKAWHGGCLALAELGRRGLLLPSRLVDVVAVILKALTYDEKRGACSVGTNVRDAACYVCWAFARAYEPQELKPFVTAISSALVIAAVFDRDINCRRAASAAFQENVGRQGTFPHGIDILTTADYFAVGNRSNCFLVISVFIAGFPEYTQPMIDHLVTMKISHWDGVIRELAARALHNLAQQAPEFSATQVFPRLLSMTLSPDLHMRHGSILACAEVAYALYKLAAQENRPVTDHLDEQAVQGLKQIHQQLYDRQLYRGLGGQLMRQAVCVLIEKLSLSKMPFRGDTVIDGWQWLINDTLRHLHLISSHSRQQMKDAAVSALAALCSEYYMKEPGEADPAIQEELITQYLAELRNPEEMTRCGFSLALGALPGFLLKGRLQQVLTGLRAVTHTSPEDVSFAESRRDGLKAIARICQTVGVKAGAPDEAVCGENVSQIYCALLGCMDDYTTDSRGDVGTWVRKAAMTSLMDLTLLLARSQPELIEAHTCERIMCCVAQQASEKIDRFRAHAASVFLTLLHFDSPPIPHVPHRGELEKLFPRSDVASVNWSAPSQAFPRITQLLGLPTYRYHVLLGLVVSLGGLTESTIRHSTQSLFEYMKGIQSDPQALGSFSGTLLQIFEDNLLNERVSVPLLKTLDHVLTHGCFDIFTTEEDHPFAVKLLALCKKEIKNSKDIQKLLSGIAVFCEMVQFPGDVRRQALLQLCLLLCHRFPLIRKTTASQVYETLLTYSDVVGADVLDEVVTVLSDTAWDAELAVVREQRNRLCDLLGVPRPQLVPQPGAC
Sequence of UniProt Q9NVC3 (Q9NVC3 whole entry, looked up): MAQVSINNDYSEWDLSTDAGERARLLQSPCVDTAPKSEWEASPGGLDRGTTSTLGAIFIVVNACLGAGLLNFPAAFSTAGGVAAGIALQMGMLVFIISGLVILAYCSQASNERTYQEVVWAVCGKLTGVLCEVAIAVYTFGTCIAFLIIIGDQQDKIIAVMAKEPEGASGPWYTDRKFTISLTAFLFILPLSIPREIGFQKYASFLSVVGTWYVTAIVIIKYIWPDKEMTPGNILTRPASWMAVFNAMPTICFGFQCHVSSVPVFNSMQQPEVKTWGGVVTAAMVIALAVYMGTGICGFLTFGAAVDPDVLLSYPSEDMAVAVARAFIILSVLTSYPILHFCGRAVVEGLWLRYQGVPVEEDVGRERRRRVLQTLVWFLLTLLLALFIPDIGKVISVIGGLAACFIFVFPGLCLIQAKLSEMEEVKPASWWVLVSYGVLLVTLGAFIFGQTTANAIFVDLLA
Sequence of UniProt Q9Y5J6 (Q9Y5J6 whole entry, looked up): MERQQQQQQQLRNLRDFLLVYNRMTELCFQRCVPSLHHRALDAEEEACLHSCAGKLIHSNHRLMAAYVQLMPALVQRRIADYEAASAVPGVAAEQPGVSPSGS

Target | log2 fold change [1] | log2 fold change [2] | log2 fold change [3] | log2 fold change [4] | log2 fold change (Nexturastat A) | log2 fold change (vemurafenib) | log2 fold change [5] | log2 fold change [6] | log2 fold change (givinostat) | log2 fold change (barasertib)
STARD7 (UniProt Q9NQZ5) | 0.061 | 0.015 | 0.004 | -0.01 | -0.053 | 0 | -0.033 | 0.024 | -0.029 | -0.008
SUCLA2 (UniProt Q9P2R7) | -0.038 | -0.018 | 0.003 | 0.06 | -0.083 | 0.047 | 0.008 | -0.02 | -0.003 | 0.064
SRFBP1 (UniProt Q8NEF9) | 0.008 | -0.019 | -0.127 | -0.025 | 0.111 | – | -0.012 | -0.012 | -0.061 | -0.045
TIMM10B (UniProt Q9Y5J6) | -0.053 | -0.075 | 0.018 | – | -0.05 | 0.073 | -0.077 | -0.057 | 0.061 | 0.067
SYNE2 isoform 2 (UniProt Q8WXH0) | -0.084 | 0.014 | 0.064 | -0.131 | – | -0.04 | 0 | -0.171 | 0.43 | 0.079
TARS2 (UniProt Q9BW92) | -0.027 | 0.022 | 0.021 | 0.078 | -0.201 | 0.008 | 0.027 | -0.013 | -0.245 (active) | 0.028
TBC1D10B (UniProt Q4KMP7) | -0.019 | 0.015 | 0.025 | 0 | -0.051 | 0.004 | 0.048 | 0.014 | 0.018 | 0.01
TACC2 (UniProt O95359) | -0.015 | -0.058 | 0.16 | – | – | 0.032 | -0.054 | -0.085 | -0.284 (active) | 0.012
TK1 (UniProt K7ERV3) | -0.185 | -0.055 | -0.273 | – | -0.178 | -0.077 | -0.009 | -0.149 | – | 0.088
SLC4A2 (UniProt P04920) | 0.04 | 0.008 | 0.039 | -0.017 | 0.046 | 0.002 | 0.035 | -0.043 | 0.037 | 0.045
TM9SF4 (UniProt Q92544) | 0.084 | -0.022 | 0.014 | -0.012 | -0.029 | 0.031 | 0.073 | 0.034 | 0.054 | 0.004
TARBP1 (UniProt Q13395) | 0.069 | 0.001 | 0.002 | -0.01 | 0.016 | 0.036 | -0.062 | -0.067 | -0.017 | 0.023
SRP68 (UniProt Q9UHB9) | 0.028 | -0.062 | 0 | 0.018 | 0.125 | 0.063 | 0.091 | 0.064 | 0.075 | 0.078
SOAT1 (UniProt P35610) | 0.259 | -0.044 | 0.038 | -0.03 | 0.002 | -0.036 | -0.015 | -0.137 | 0.152 | 0.001
TIAL1 isoform 2 (UniProt Q01085) | -0.009 | 0.015 | -0.019 | 0.08 | 0.005 | 0.023 | 0.002 | -0.007 | -0.022 | -0.021
SURF1 (UniProt Q15526) | 0.045 | -0.008 | -0.019 | 0.087 | -0.033 | 0.042 | 0.124 | -0.01 | -0.01 | 0.027

Target | log2 fold change [1] | log2 fold change [2] | log2 fold change [3] | log2 fold change [4] | log2 fold change (Nexturastat A) | log2 fold change (vemurafenib) | log2 fold change [5] | log2 fold change [6] | log2 fold change (givinostat) | log2 fold change (barasertib)
TCERG1 (UniProt O14776) | 0.061 | -0.147 | 0.08 | 0.077 | -0.144 | 0.118 | 0.135 | -0.006 | 0.146 | 0.107
SP3 (UniProt Q02447) | -0.008 | -0.126 | -0.041 | -0.058 | -0.003 | -0.038 | 0.012 | -0.052 | -0.219 | 0.011
SPTBN4 (UniProt Q9H254) | -0.013 | -0.037 | 0.144 | 0.025 | 0.039 | -0.027 | -0.036 | -0.12 | 0.112 | -0.013
SLC38A7 (UniProt Q9NVC3) | 0.092 | 0.009 | 0 | 0.094 | -0.04 | 0.042 | 0.012 | -0.002 | 0.008 | -0.012
SOX5 (UniProt P35711) | -0.125 | 0.004 | -0.144 | 0.02 | – | -0.05 | -0.063 | 0.042 | 0.013 | -0.119
SMIM20 isoform 2 (UniProt Q8N5G0) | 0.01 | 0.008 | -0.052 | – | 0.006 | 0.148 | -0.059 | -0.024 | -0.102 | -0.026
SSBP4 (UniProt Q9BWG4) | 0.056 | -0.017 | -0.133 | 0.003 | – | – | 0.021 | -0.036 | -0.042 | 0.053
TMBIM1 (UniProt Q969X1) | 0.113 | -0.055 | 0.09 | – | -0.02 | -0.132 | 0.185 | -0.134 | 0.004 | -0.057
SLC39A11 (UniProt Q8N1S5) | 0.046 | 0.372 | -0.057 | 0.045 | – | 0.055 | -0.026 | -0.009 | 0.074 | -0.002
SLC7A6OS (UniProt Q96CW6) | -0.065 | -0.033 | -0.042 | -0.075 | -0.031 | -0.015 | 0.013 | -0.025 | 0.017 | 0.01
SRXN1 (UniProt Q9BYN0) | -0.149 | 0.01 | 0.04 | 0.089 | -0.036 | 0.142 | 0.017 | -0.027 | – | 0.012
TBCD (UniProt Q9BTW9) | 0.016 | 0.003 | 0.025 | 0.052 | -0.051 | 0.005 | 0.02 | -0.007 | 0.012 | 0.019
SSRP1 (UniProt Q08945) | -0.072 | -0.049 | 0.018 | 0.091 | -0.069 | 0.051 | 0.062 | 0.015 | 0.033 | 0.059
TIMM44 (UniProt O43615) | 0.048 | -0.028 | 0.091 | 0.074 | -0.052 | -0.002 | 0.12 | -0.096 | -0.013 | 0.055
SRCAP (UniProt Q6ZRS2) | -0.177 | -0.286 | 0.058 | 0.036 | – | 0.278 | 0.082 | -0.02 | -0.041 | 0.026
